We go through 40 molecules from PubChem BioAssay AID1259240 (Keith Lab, Institute of Cancer Science, University of …, 2017).

The source made the active and inactive calls. Cut-off read from the data, not from the text of the source: active = fold change mostly below about -2 (no sharp cut-off); inactive = mostly above about -1.8.

The nature of the assay: modulation of TERT promoter-driven luciferase – cell-based, luciferase reporter, human, primary screen (AID 1259240). Particulars: A2780 TERT promoter luciferase reporter, 16 h; at 20 µM, fold versus average of vehicle-only wells.
As for `COc1cccc(/C=c2\sc3nc(-c4ccco4)nn3c2=O)c1OC`, the fold change was 1.43 (inactive).
For `Cc1cc(C)n(-c2nc3ccccc3n3cnnc23)n1`, the fold change was -1.18 (inactive).
On the same count and under the same terms, the result for `CCOC(=O)c1c(C=O)c2ccccc2n1C` reads 1.15 (inactive); that for `CCOC(=O)Cn1c(=O)oc2cc(S(=O)(=O)NC3CCCC(C)C3C)ccc21` (stereo not given), 1.21 (inactive).
As for `Cc1cc(NS(=O)(=O)c2ccc(NC(=O)[C@@H]3CCCC[C@@H]3C(=O)O)cc2)no1`, the fold change is -1.94 (inactive).
Take `COc1cc(Cl)cc(OC)c1NC(=O)Nc1ccc2snnc2c1`: the fold change is -1.47 (inactive).
Regarding `COC(=O)c1cc(NS(=O)(=O)c2cccc3cccnc23)cc(C(=O)OC)c1`, the fold change is -1.91 (inactive).
Same read-out and setting: the value for `O=C(O)CSc1ncn(-c2ccccc2)n1` was -4.67 (active); that for `CCOC(=O)N1CCN(c2c(NCCCOC)c(=O)c2=O)CC1` was 1.11 (inactive); that for `CC(C)(C)NC(=O)Cn1c(=O)oc2ccc(Cl)cc21` was -3.03 (active).
As for `COc1ccc(OC)c(NC(=O)CSc2nc(-c3cccs3)nc3c2c(=O)n(C)c(=O)n3C)c1`, the fold change is 1.71 (inactive).
Same read-out and setting: the value for `CCS(=O)(=O)Nc1ccc(C2=NN(S(C)(=O)=O)C(c3ccco3)C2)cc1` (stereo not given) was -1.18 (inactive); that for `CN(CC(=O)O)S(=O)(=O)c1cccc2cccnc12` was -1.07 (inactive).
As to `Clc1ccc(-c2nnn3c2nc(NCC2CCCO2)c2ccccc23)cc1` (stereo not given), the fold change is -1.11 (inactive).
Turning to `CCCN(CCC)C(=O)Cn1c(=O)oc2cc(S(=O)(=O)N3CC(C)CC(C)C3)ccc21` (stereo not given), the fold change was 1.03 (inactive).
Turning to `C=CCOc1ccc(-c2nc3s/c(=C\c4ccc(OC(C)=O)c(OC)c4)c(=O)n3n2)cc1`, the fold change is 1.33 (inactive).
The same measure, in the same setting: the result for `Cc1ccc(-n2c(C)cc(/C=C3/SC(=S)N(CC(=O)O)C3=O)c2C)cc1` reads -5.22 (active).
For `COc1cc2c(cc1OC)C(c1ccc(C)c(Br)c1)CC(=O)N2` (stereo not given), the fold change was -1.04 (inactive).
The same measure, in the same setting: the result for `OC(c1ccccc1)c1nn(CN2CCOCC2)c(=S)n1-c1ccccc1` (stereo not given) reads -3.71 (active); that for `CC1CCCCC1NC(=O)CN(C)S(=O)(=O)c1ccc2c(c1)CCC(=O)N2` (stereo not given), 1.04 (inactive); that for `Cc1cc(C)cc(N(CC(=O)O)S(=O)(=O)c2ccc3[nH]c(=O)c(=O)[nH]c3c2)c1`, 1.37 (inactive).
As to `CCc1ccc(N2CC(O)=C(c3nc4ccccc4c(=O)[nH]3)C2=N)cc1`, the molecule was called inactive.
Turning to `CCN(Cc1ccccc1)C(=O)C1CCCN1S(=O)(=O)c1cccc2nsnc12` (stereo not given), the fold change was 1.58 (inactive).
`COCCn1cc(/C=C2/C(=O)Nc3ccccc32)c2ccccc21`: the fold change is 1.23 (inactive).
Same read-out and setting: the result for `COc1ccccc1NC(=O)Nc1ccc2c(c1)C(=O)OC2` reads 1.33 (inactive); that for `CCCN1CN=C(Nc2nc(C)c3ccc(C)cc3n2)NC1`, -2.8 (active).
Same read-out and setting: the value for `CN(CC(=O)Nc1ccc2c(c1)OCO2)S(=O)(=O)c1ccc2c(c1)c(=O)n(C)c(=O)n2C` was -1.32 (inactive).
On the same count and under the same terms, the result for `Cc1nc2cc(-c3ccc(Cl)cc3)nn2c(C)c1CCC(=O)O` reads -16.5 (active).
On to `O=c1[nH]c(CN2CCN(CCO)CC2)nc2ccccc12`, for which the call was inactive.
With `Cc1ccc(Cn2nc(C)c(NC(=O)c3onc(C)c3Cl)c2C)cc1`, the fold change is 1.31 (inactive).
As to `Cc1ccc(-c2cc(C(F)F)n3ncc(C(=O)Nc4cccnc4Cl)c3n2)cc1`, the fold change was -1.66 (inactive).
For `CC(C)C(NS(=O)(=O)c1ccc2c(c1)oc(=O)n2C)C(=O)Nc1ccc(F)c(F)c1` (stereo not given), the fold change was -1.83 (inactive).
Regarding `O=C(Nc1ccc(F)cc1)c1c[nH]n2c(=O)cc(C3CCNCC3)nc12`, the fold change is -1.37 (inactive).
As to `COc1ccc(-c2nc3s/c(=C\c4cc(OC)c(OC)c(OC)c4)c(=O)n3n2)cc1OC`, the fold change was 1.65 (inactive).
As to `O=C(Nc1cccnc1)c1ccc2c(c1)C1C3CCC(C3)C1C(c1ccccc1)N2` (stereo not given), the fold change is -1.08 (inactive).
As for `CN(C(=O)c1ccc2c(=O)n3c(nc2c1)CCCCC3)c1ccc(F)cc1`, the fold change is -1.12 (inactive).
With `COc1ccc(-c2noc(-c3cc(OC)c(OC)cc3OC)n2)cc1`, the fold change is 1.46 (inactive).
Turning to `Cc1ccc(-c2cc(C(F)F)n3ncc(C(=O)N4CCC(C)CC4)c3n2)cc1`, the fold change is 1.16 (inactive).
`c1ccc(COc2ccc(Oc3nc(N4CCOCC4)nc(N4CCOCC4)n3)nn2)cc1`: the fold change was -1.03 (inactive).
Take `COc1ccccc1Nc1nc(N)nc(CN2CCN(C)CC2)n1`: the fold change was -3.68 (active).
